From PubChem BioAssay
DT40 TDP1 CPT: qHTS for Inhibitors of human tyrosyl-DNA phosphodiesterase 1 (TDP1): qHTS in cells in presence of CPT. hit rate 12% among 420,000. chicken DT40 Tdp1-/-;hTDP1 cells + 20 nM CPT, ATP luminescence, 48 h. Potency, µM (highest dose often 46.2 µM), inactives show at the highest dose activity change, negative = growth inhibition, usual class: inhibitors; note: nearly all actives have a fitted effect of over 55% in size
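Chicken DT40 Tdp1-/- cells complemented with human TDP1, 400 cells/well, exposed to compounds plus 20 nM camptothecin for at least 48 h at 37 C; viability read as ATP content by CellTiter-Glo luminescence.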
KB-3-1 cytotox: qHTS assay for MDR1-selective chemotherapeutics: Primary screen using the parental adenocarcinoma cell KB-3-1; KB-3-1 viability, CellTiter-Glo ATP luminescence, 72 h; Potency, µM (series often up to 46.1 µM), actives largely listed as cytotoxic; hit rate 1.4% among 400,000; note: nearly all actives have a fitted effect of over 60% in size
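Parental KB-3-1 adenocarcinoma cells in phenol-red-free DMEM with 10% FBS were pin-treated with compounds at several concentrations, incubated 72 h at 37 °C, and viability read by CellTiter-Glo luminescence; concentration-effect curves were fitted after normalization.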
KB-V1 MDR tox: qHTS assay for MDR1-selective chemotherapeutics: Primary screen using the drug-selected MDR subline cells KB-V1 | KB-V1 MDR cells viability, CellTiter-Glo, 72 h | Potency, µM (top dose mostly 46.1 µM), usual class: cytotoxic | hit rate 3.4% among 400,000; note: nearly all actives have a fitted effect of over 60% in size
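Cytotoxicity via CellTiter-Glo luminescence after 72 h compound exposure at 37 degrees C. Cells: drug-selected KB-V1 line, DMEM phenol-red free plus 10% FBS. Compounds tested at multiple concentrations; normalized data fitted to concentration-effect curves.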
HT1080 IDH1KD tx: qHTS for induction of synthetic lethality in tumor cells producing 2HG: qHTS for the HT-1080-IDH1KD cell line; HT-1080 IDH1 knockdown viability, ATP luminescence, 48 h; Potency, µM (titrated, usually from 46.1 µM), without a hit: at the top dose activity, negative = toxicity, most hits filed as cytotoxic; hit rate 2% among 360,000; AID 686971, 2013;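 note: 0% = DMSO wells and -100% = cell-free medium wells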
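After a 2 h attachment period, IDH1KD HT-1080 cells took pin-transferred compound for 48 h at 37 °C; ATP-based luminescence after 10 min room-temperature reagent incubation reported viability.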
TDP1 cell noCPT: qHTS for Inhibitors of human tyrosyl-DNA phosphodiesterase 1 (TDP1): qHTS in cells in absence of CPT; DT40 Tdp1-/- hTDP1 cells, no CPT, ATP luminescence, 48 h; Potency, µM (series often up to 46.2 µM), without a hit: at the top dose activity change, negative = growth inhibition, usual class: inhibitors; hit rate 15% among 420,000; note: nearly all actives have a fitted effect of over 55% in size
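Chicken DT40 Tdp1-/- cells complemented with human TDP1, screened without camptothecin (DMSO vehicle only), 400 cells/well. Compounds pin-transferred, cells incubated at 37 °C for at least 48 hr. Growth read as ATP-dependent luminescence (CellTiter-Glo, 30 min at RT).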
HT1080-NT tox: qHTS for induction of synthetic lethality in tumor cells producing 2HG: qHTS for the HT-1080-NT fibrosarcoma cell line; HT-1080-NT fibrosarcoma viability, CellTiter-Glo ATP luminescence, 48 h; Potency, µM (top dose mostly 46.1 µM), inactives show at the highest dose activity, negative = less viability, usual class: cytotoxic; hit rate 1.6% among 360,000;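 note: NT is the 2HG producing partner of a matched IDH1 knockdown line; 0% = DMSO-treated cells and -100% = media-only wells without cells; nearly all actives have a fitted effect of over 55% in size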
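A 48-hour cytotoxicity screen used HT-1080-NT cells plated 2 hours before compound delivery. ATP-based CellTiter-Glo luminescence measured viability, normalized to DMSO and no-cell controls.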
Active calls of the source: *; i = inactive; u = inconclusive; x = no result shown; [ ] = another dose, or the depositor's remark. A selection: hits, their analogues and other compounds. The true share with any hit is near 19%. Calls come from the whole dose curve; as a rule, active = well fitted curve in the direction sought with a large enough effect; inconclusive = small, poorly fitted or top-dose-only effect, or another doubt; inactive = no such curve, though single readings can be large; an effect the other way counts as inactive or inconclusive. Unless noted, % is set by controls: 0 for no effect and ±100 for the full control effect; potency is the fitted concentration of half-maximal effect.

SMILES	DT40 TDP1 CPT	KB-3-1 cytotox	KB-V1 MDR tox	HT1080 IDH1KD tx	TDP1 cell noCPT	HT1080-NT tox
COC(=O)C(C(=O)OC)c1ccccc1NS(=O)(=O)c1c(C)cc(C)cc1C	16µM*	u	u	u	21µM*	u
COc1cc(OC)cc(C(=O)N2CCCC(c3nc(-c4ccc(C)o4)no3)C2)c1 (configuration not stated)	-9%	i	u	-3%	u	-6%
O=C(O/N=C\c1ccc(N2CCCCC2)c([N+](=O)[O-])c1)c1ccc(Cl)cc1Cl	u	i	u	14%	-24%	0%
CC(=O)N1CCc2cc(S(=O)(=O)NC(C(=O)Nc3ccc4c(c3)OCCO4)C(C)C)ccc21 (configuration not stated)	-1%	i	i	-7%	-11%	-1%
Cc1cc([N+](=O)[O-])ccc1NC(=O)CSc1nccn1C	x	i	i	x	x	x
O=c1[nH]c(C2CCN(S(=O)(=O)c3ccccc3)CC2)nc2c1nnn2Cc1ccccc1	21µM*	i	i	-1%	u	-5%
CCOC(=O)C(Cc1ccc(O)cc1)Nc1nc2ccccc2o1 (configuration not stated)	-1%	i	21µM*	-2%	-21%	7%
CCNc1nc(NCC)n2c(SCC(=O)c3ccc(C(C)C)cc3)nnc2n1	23µM*	i	u	2%	26µM*	-5%
CC(C)c1nn2c(=O)cc(COC(=O)c3ccccc3NC(=O)COc3ccccc3)nc2s1	5%	x	x	x	u	x
O=C(Nc1ccc(S(=O)(=O)NCC2CCCO2)cc1)c1cccc(F)c1 (configuration not stated)	u	i	i	-3%	u	u
CCOC(=O)C1=C(CC)OC(N)=C(C#N)C1c1cccs1 (configuration not stated)	-27%	i	i	22µM*	-20%	u
O=C(Nc1ccccc1C(=O)Nc1ccc(Br)cn1)c1cccc([N+](=O)[O-])c1	u	i	i	11%	u	8%
Nc1nonc1-c1nc2ccccc2n1Cc1ccccc1	u	u	u	u	29µM*	u
Cc1c(O)ccc(/C(Cc2ccc3ccccc3n2)=N\O)c1O	21µM*	16µM*	u	-3%	21µM*	-2%
Clc1ccc2nc(N3CCCCC3)[nH]c2c1	-23%	i	i	-2%	-10%	-2%
COc1ccc(OC)c(NC(=O)Nc2nc(C(N)C(C)C)cs2)c1 (configuration not stated)	u	i	i	u	u	u
O=C1CCCS(=O)(=O)c2ccccc21	21%	i	u	12%	2%	11%
CC1CCN(S(=O)(=O)c2cc(C(=O)NCc3ccc(N(C)C)cc3)n(C)c2)CC1	u	i	i	x	u	x
CCCNC(=O)C/C(C)=N/NC(=O)COc1ccc(C)cc1Br	1%	i	u	3%	-29%	6%
O=C(CNCc1ccc(F)cc1)Nc1ccc(C(=O)N2CCCCC2)cc1	18%	i	i	-6%	-4%	7%
CCN(CC)CCn1c2c(c(SCC(=O)Nc3nc4ccccc4s3)nc1=O)CCC2	-2%	i	u	-1%	u	2%
COc1cc(NC(=O)CSc2nc(-c3cccs3)cc(C(F)(F)F)n2)cc(OC)c1OC	21µM*	i	i	x	u	x
O=C(/C=C/c1ccccc1)NC(NC(=S)Nc1cccc(O)c1)C(Cl)(Cl)Cl (configuration not stated)	u	u	u	u	18µM*	u
O=C(c1ccco1)N1CCC2(CC1)CN(C(c1ccccc1)c1ccccc1)C2	u	x	x	x	15µM*	x
COc1ccc(NC(=O)COc2coc(CN3CCN(c4ccccc4)CC3)cc2=O)cc1	21µM*	i	i	0%	u	1%
SMILES	DT40 TDP1 CPT	KB-3-1 cytotox	KB-V1 MDR tox	HT1080 IDH1KD tx	TDP1 cell noCPT	HT1080-NT tox
O=C(CCCn1c(=O)c2cccn2c2ccccc21)NCc1ccccc1Br	u	x	x	x	16µM*	x
COc1ccc(-c2cc(C)no2)cc1S(=O)(=O)NCc1cccc(C)c1	8%	u	u	u	u	18µM*
COc1ccc(-c2nc3cc(C)ccn3c2NC(=O)c2ccc(F)cc2)cc1	-7%	i	i	x	u	x
Cc1ccc(N(CC(=O)Nc2ccc3c(c2)OCCO3)S(C)(=O)=O)cc1	2%	i	i	0%	-28%	13%
COc1ccc(-n2c(C)nc3c(cnn3-c3ccc(C)c(C)c3)c2=O)cc1	23µM*	u	i	3%	15µM*	-5%
COC(=O)c1cnc(Oc2ccc(NC(=O)NC(=O)c3c(F)cccc3F)cc2)cc1C(F)(F)F	-6%	i	i	1%	u	6%
Cc1ccccc1Oc1nc2ccccn2c(=O)c1/C=C(\C#N)c1nc2ccccc2[nH]1	-22%	x	x	x	-11%	x
Cc1nc(Nc2ccc3c(c2)OCCO3)c2c(C)c(C)sc2n1	u	i	u	-5%	21µM*	-7%
CSc1nnc(-c2ccccc2N=Cc2c(C)[nH]n(-c3ccc4ccccc4c3)c2=O)c(=O)[nH]1	21µM*	i	i	u	u	u
CC(C)C[C@H](NC(=O)c1[nH]cnc1C(=O)N[C@@H](C)c1ccccc1)C(=O)OC(C)(C)C	u	u	i	u	u	u
CCCOc1ccccc1C(=O)Nc1nc2c(s1)CCCC2	21µM*	x	x	x	18µM*	x
COc1ccc(C(=O)N2CCC3(CCCN(c4cccc(-c5ccccc5)c4)C3)CC2)cc1	u	x	x	x	21µM*	x
COCCNC(=O)c1cc2c(c(-c3cccc(-c4cc5ccccc5o4)c3)n1)[C@H](CCO)N(S(=O)C(C)(C)C)C2 (some centres not stated)	u	i	18µM*	u	23µM*	u
CN(C(=O)CSc1nnc(-c2ccc([N+](=O)[O-])cc2)o1)c1ccccc1	16µM*	i	i	x	u	x
C[C@H]1COC(=O)[C@H](CC(=O)OC(C)(C)C)C/C=C\C[C@@H](CC(=O)N(CCO)Cc2ccccc2)C(=O)N1	u	i	i	16%	u	11%
COCCCNC(=O)Cn1c(=O)n(-c2cccc(C)c2)c(=O)c2c3c(sc21)CN(C(C)=O)CC3	10%	i	i	x	9%	x
